Results from PubChem BioAssay AID2315 (National Center for Advancing Translational Sciences (NCATS), 2010).
About 27,000 (9.3%) of roughly 290,000 compounds were called active. Rule as the data show it: active = inhibition mostly above about 28% (no sharp cut-off); inactive = mostly below about 43%. Shown is part of a subset that was picked to be rich in actives.

assay: A qHTS for Small Molecule Inhibitors of Shiga Toxin; details: Vero cells, Shiga toxin protein synthesis inhibition reporter; at 38.7 µM, hits give high values; also: 0% is about no effect

SMILES	inhibition
CC(C)n1c(COc2ccccc2)nc2ccccc21	-5.6% (inactive)
O=C(CCc1nnc2ccc(NCc3ccco3)nn12)Nc1cc(F)ccc1F	-6.06% (inactive)
COc1cc(/C=N/NC(=O)c2ccccc2)ccc1OS(=O)(=O)c1ccccc1	31% (active)
O=C(NCc1ccccn1)c1cc(Br)ccc1Cl	29.6% (inactive)
CCOC(=O)c1ccc(NC(=O)Cc2cccs2)cc1	49.2% (active)
O=C(c1ccc(F)cc1)N1CCCC(C(=O)N2CCCCC2)C1 (stereo not given)	4.46% (inactive)
Cc1cc(SCc2c(F)cccc2Cl)nc(=O)[nH]1	5.47% (inactive)
O=C(CCCN1C(=O)/C(=C/c2cccs2)SC1=S)Nc1ccc(O)cc1	42.3% (inactive)
O=C(COC(=O)c1c2c(nc3ccccc13)/C(=C\c1cccs1)CCC2)Nc1ccccc1Cl	24.9% (inactive)
Cc1nc2cc(NC(=O)NC3CC3)ccc2n1C	27.2% (inactive)
CCn1c(=S)sc2c(=O)n(CC(=O)Nc3ccc(OC)cc3)c(C)nc21	-8.22% (inactive)
CN(c1ccccc1)S(=O)(=O)c1cccc(NC(=O)Cc2c(F)cccc2Cl)c1	-0.293% (inactive)
CC(=O)c1ccc(S(=O)(=O)N2CCC(Oc3ccc(-n4cnnn4)cc3)CC2)cc1	-8.24% (inactive)
O=C(Nc1nnc(S(=O)(=O)N2CCCCCC2)s1)c1cccc(Br)c1	-2.66% (inactive)
Cc1cc2c(=O)n(CC(=O)NCC(=O)Nc3ccc(C(C)C)cc3)cnc2s1	-9.56% (inactive)
O=C(Nc1ccccc1C(F)(F)F)c1cc(-c2ccc(O)cc2)on1	54.9% (active)
COc1ccccc1N1CC(C(=O)Nc2nnc(SCC(=O)NCC3CCCO3)s2)CC1=O (stereo not given)	-8.54% (inactive)
CCCCC(CC)CNCc1cccn1CCN1CCOCC1 (stereo not given)	-23.2% (inactive)
Cn1cnnc1SCc1nnc(-c2ccccc2Br)o1	58.3% (active)
O=C(/C=C/c1ccc([N+](=O)[O-])cc1)NCCSCc1ccco1	-2.44% (inactive)
COc1ccc(NC(=O)C2=CC(c3ccc(OC)c(OC)c3)=NS(=O)(=O)N2C)cc1	7.8% (inactive)
CN(C(=O)CN1C(=O)/C(=C/c2ccc(Cl)cc2)SC1=S)C1CCS(=O)(=O)C1 (stereo not given)	-7.14% (inactive)
COc1ccc(/C=C2\SC(=S)N(CC(=O)NNC(=O)c3ccncc3)C2=O)cc1	30.3% (inactive)
COc1ccccc1OCCOc1ccc(/C=N/n2cnnc2)cc1	-21.9% (inactive)

SMILES	inhibition
COc1ccccc1CN1CCCC(N2CCN(c3ccc(F)cc3)CC2)C1 (stereo not given)	-2.63% (inactive)
COc1cc(/C=C2\SC(=O)NC2=O)ccc1OCc1ccc(Cl)nc1	-5.05% (inactive)
O=c1[nH]cccc1-c1nc2ccccc2n1Cc1ccc(Cl)cc1	-20.4% (inactive)
O=C(Nc1nc(-c2cccnc2)cs1)c1ccccc1F	166% (active)
Cc1cccc(C(=O)NCCCN(C)CCCNC(=O)c2cccc(C)c2)c1	-6.03% (inactive)
Cc1cc(=O)n2nc(N3CCCC(C(=O)NCc4ccc(Cl)cc4)C3)sc2n1 (stereo not given)	-10.3% (inactive)
COc1ccc(-c2cn3ccc(C)cc3n2)cc1	-17.1% (inactive)
COc1ccc(CN2CC(C(=O)NC3CCCCC3)CC2=O)cc1 (stereo not given)	-6.86% (inactive)
CCCNC(=O)CCc1c(C)nc2c(c(C)nn2-c2ccccc2)c1C	-16.2% (inactive)
Cc1ccc(C(=O)N/C(=C\c2ccc(F)cc2)C(=O)NCCN2CCOCC2)cc1	-6.91% (inactive)
Cc1ccc(C)c(NC(=O)CCC(=O)NNC(=O)c2cccs2)c1	-2.76% (inactive)
CCn1ccnc1CN(C)Cc1nc(-c2ccc3c(c2)OCO3)no1	50.1% (active)
O=C(CSc1nnc(-c2ccncc2)o1)NCc1ccc(Cl)cc1	-9.29% (inactive)
CCN(CC)C(=O)CSc1nc2ccccc2o1	67.4% (active)
Cc1ccc2c(C)c(C(=O)N3CCC(N4CCC(C(=O)NC5CC5)CC4)CC3)oc2c1	-13.3% (inactive)
CN(C)CCCN(C(=O)c1ccc(S(=O)(=O)N2CCCc3ccccc32)cc1)c1nc2ccc(F)cc2s1	-2.08% (inactive)
CC(=O)Nc1ccc(NS(=O)(=O)c2ccc3c(c2)NC(=O)CC(=O)N3)cc1	-11.9% (inactive)
CC(C)(C)SCCNC(=O)c1cccc([N+](=O)[O-])c1	-40.1% (active)
CCN(CC)c1ccc(C(=O)N/N=C/c2ccc(N3CCOCC3)cc2)cc1	-11.2% (inactive)
Cc1cc(C)nc(Nc2n[nH]c(-c3ccccc3N)n2)n1	55% (active)
O=C(NNC(=S)Nc1ccc(F)cc1)[C@H]1C[C@@H]1c1ccccc1	-8.83% (inactive)
C=CCNc1cnn(-c2ccc(C)cc2)c(=O)c1Cl	127% (active)
COc1ccc(C2NC(=O)c3ccccc3N2)cc1 (stereo not given)	62.6% (active)
Cc1cccc(C(=O)NNC(=O)CSc2nnc(C(C)C)n2C)c1	-2.77% (inactive)

SMILES	inhibition
[2H]C(CCOS(N)(=O)=O)c1ccccc1 (stereo not given)	-5.48% (inactive)
Cc1cccc(NC(=O)CSCC(=O)Nc2nnc(C3CC3)s2)c1	14.9% (inactive)
CCOc1cccc(-n2nnnc2-c2ccc(OC)cc2)c1	0.378% (inactive)
CCOc1ccc2[nH]c3nc(SCC(=O)NC4CCCC4)nnc3c2c1	-5.52% (inactive)
CNC(=S)N/N=C/c1cn(Cc2ccc(C)cc2)c2ccccc12	21.9% (inactive)
COc1ccc(Cl)cc1C(=O)Nc1ccc(N(C)C(C)=O)cc1	22.6% (inactive)
COC(=O)c1sccc1NC(=O)c1ccc(Cl)cc1	-2.96% (inactive)
COc1ccccc1NC(=O)Nc1nnc(Cc2ccc(F)cc2)s1	22.5% (inactive)
CCc1cc2c(NC(Cc3ccccc3)C(=O)O)ncnc2s1 (stereo not given)	-7.1% (inactive)
Cc1cccc(OCC(=O)NCCCNC(=O)c2ccccn2)c1	-11.4% (inactive)
COC(=O)c1cccc(N(C(=O)CNC(=O)c2cccs2)C(C(=O)NCC2CCCO2)c2ccc(OC)c(OC)c2)c1 (stereo not given)	22.3% (inactive)
CN(c1ccc(OCC(=O)O)cc1)S(=O)(=O)c1ccc2ccccc2c1	-4.36% (inactive)
COc1ccc(/C=C(/NC(=O)c2ccco2)C(=O)Nc2ccc(C(C)=O)cc2)cc1	-4.34% (inactive)
Cc1ccc(S(=O)(=O)N(CC(O)CN2C(=O)NC(C)(C)C2=O)c2cccc([N+](=O)[O-])c2)cc1 (stereo not given)	-12.9% (inactive)
CC1CCCCC1NC(=O)c1cn(C)c2ccc(S(=O)(=O)N3CCOCC3)cc2c1=O (stereo not given)	-15.7% (inactive)
CCOc1ccc(/C=N/NC(=O)C(C)Sc2ccccn2)cc1OCC (stereo not given)	-9.85% (inactive)
COc1ccc(-c2nc(CCNC(=O)c3ccc(Br)o3)cs2)cc1	20.3% (active)
CCOC(=O)C1(CCOC)CCN(Cc2ccc(C(=O)OC)cc2)CC1	74.5% (active)
CCN(CC)S(=O)(=O)c1ccc(N2CCN(C)CC2)c(NC(=O)Nc2ccccc2F)c1	19.8% (inactive)
CCC(=O)NC(=Nc1nc2ccccc2s1)NC(=O)CC	57.8% (active)
O=C1CCN(Cc2ccc([N+](=O)[O-])cc2)CCN1[C@H](CO)Cc1ccccc1	-0.762% (inactive)
COc1ccc(C)cc1NC(=S)N1CCOCC1	-10.3% (inactive)
Cc1cccc(C(=O)Nc2ccc(C(=O)N/N=C/c3cccc(C)n3)cc2)c1	3.17% (inactive)
O=C(Nc1ccnn1C1CCN(C/C=C/c2ccc(F)cc2)CC1)C1CCCC1	12% (inactive)

SMILES	inhibition
O=C(COC(=O)c1ccccc1)Nc1ccccc1Sc1ccccc1	-9.76% (inactive)
Cc1nc2sccn2c(=O)c1S(=O)(=O)NCCc1ccccc1	-9.77% (inactive)
CCOC(=O)Cc1ncccc1C(=O)Nc1ccc(OC)cc1	6.55% (inactive)
O=C(COC(=O)c1ccccn1)Nc1cccc2ccccc12	-15.8% (inactive)
O=C(c1c(Cl)cccc1Cl)N1CCN(c2cccc3[nH]ccc23)CC1	-6.91% (inactive)
O=C(Nc1nc2ccc([N+](=O)[O-])cc2s1)c1ccncc1	35% (inactive)
C/C(=N\NC(=O)c1ccccc1F)c1ccccn1	61.3% (active)
Cc1cc(=O)oc2c(C)c(OCC(=O)NCCc3ccc(S(N)(=O)=O)cc3)ccc12	-5.85% (inactive)
CC(C)(C)NC(=O)CN(Cc1cccs1)C(=O)CNS(=O)(=O)c1ccccc1	41.4% (inactive)
Oc1ccc2ccccc2c1N=Nc1nccs1	13.9% (inactive)
Cc1ccc(S(=O)(=O)N(C)c2nc3ccccc3n3c(C(C)C)nnc23)cc1	13.3% (inactive)
O=C(NCc1ccco1)c1sc2cccc(F)c2c1Cl	80.8% (active)
CN(C(=O)CSc1nnnn1-c1ccccc1)C1CCCCC1	31.7% (inactive)
O=C(C1CCN(Cc2ccc(Cl)cc2)CC1)N1CCN(Cc2ccc3c(c2)OCO3)CC1	-7.69% (inactive)
CCc1cc2c(=O)c(-c3ccc(F)cc3)c(C(F)(F)F)oc2cc1OCC(=O)O	5.27% (inactive)
O=C(NCCc1cccc(F)c1)C1CCCN(c2nc3ccccc3s2)C1 (stereo not given)	-11.7% (inactive)
Cc1ccc(Nc2nc(C)cc(C)c2C(N)=O)cc1	-8.95% (inactive)
COc1ccc(CN2CCC(n3nccc3NC(=O)CCCc3ccccc3)CC2)cc1C	-2.11% (inactive)
Cc1ccc(C(=O)Nc2nnc(-c3ccncc3)s2)o1	-10.6% (inactive)
CCOc1cc(C2C(C(=O)c3ccco3)=C(O)C(=O)N2Cc2ccccc2)ccc1O (stereo not given)	-8.41% (inactive)
Cc1cccc(CN2CCC(n3nccc3NC(=O)c3ccccc3C)CC2)n1	-8.84% (inactive)
COc1cc(CO)ccc1OCC(=O)Nc1cccc2ccccc12	-2.74% (inactive)
COc1ccccc1/C=C1\SC(=O)N(CCC(=O)N(C)C2CCS(=O)(=O)C2)C1=O (stereo not given)	18.1% (inactive)
